Test results from the OligoGym collection.

Biological target: FXN
Experiment: pooled miR-30 sensor sort-seq; sequence = guide strand
Conditions: shRNA
Note: reference of the scale not given here.

Sequence | sensor-assay potency score (higher = more potent)
TTGTTGATCACATAGGTTCCTA | 0.0276
TTTAGTGAGCTCTGCGGCCAGC | -1.33
TTAAAAATCAGAACTTGGGGGC | 0.521
TTTGACATTCCAAATCTGGTTG | -0.256
TCTGCTAGTCTTTCATAGGTGG | 0.437
TGCTTGTTGATCACATAGGTTC | -0.833
TTTCATAGGTGGTCTCATCTAG | -0.00192
TTGACAGTTAAGACACCACTCC | -0.462
ATAACGCTTAGGTCCACTGGAT | -1.03

Biological target: FXR1
Experiment: as above
Conditions: shRNA

Sequence | sensor-assay potency score (higher = more potent)
TTGCTCTTGAATATACCTCTAC | -0.669
TTTCTTGAATAACTTTGCCATT | -1.55
TTGAGCACAGAACTGATGGAGG | -0.647
TATTAATCTTTTCTTCTCCTGG | -0.0994
TTCATTTCTGGACATAAGCATC | -1.34
TTATTTTCAAAAACAACTGTAA | -0.406
TATTTTATAACACAGTAGGTGT | -0.648
TATACCTCTACTTCATCTCCTT | 0.473
TAAGCATCAACTTCGTACGAAT | -0.962
TTCAATCACATCTTTTGCCATT | -1.45
TGTCTCGATCATCTTCTCCTGC | 0.196
